# Source: PubChem BioAssay (EPA / NIEHS)
# Some structures have more than one record in an assay (separate samples or runs), and their calls can disagree. Active and inactive are the calls of the source. The calls were made as follows: active = hit-call score of the fitted dose curve at least 0.9, where 1 is the maximum; inactive = score below 0.9.
# Assay: BSK_SAg_SRB: Viability Assessment in the BioMAP Diversity Plus: SAg Assay (AID 2283096);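 also: hits may be either gain or loss of signal compared with DMSO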
# Conditions: primary human HUVEC with PBMC
# Procedure: BSK_SAg is a cell-based, multiplexed-readout assay that uses umbilical vein endothelium and peripheral blood mononuclear cells, a human vascular primary cell co-culture, with measurements taken at 24 hours after chemical dosing in a 96-well plate.BSK_SAg_SRB is an assay component measured in the BSK_SAg assay. It measures protein content, a form of viability reporter, as detected with absorbance signals by Sulforhodamine staining technology.Data from the assay component BSK_SAg_SRB was analyzed into 1 assay endpoint. This assay endpoint, BSK_SAg_SRB, was analyzed with bidirectional fitting relative to DMSO as the negative control and baseline of activity. Using a type of viability reporter, gain or loss-of-signal activity can be used to understand changes in the signaling. Furthermore, this assay endpoint can be referred to as a primary readout, because this assay has produced multiple assay endpoints where this one serves a signaling function. To generalize the intended target to other relatable targets, this assay endpoint is annotated to the cell morphology intended target family, where the subfamily is cell conformation.
# The levels of cell surface (or secreted, indicated by the prefix "s") biomarker endpoints were measured by ELISA. Overt cytotoxicity to cells in confluent adherent cultures (all systems other than the BT system) was assessed by measuring total protein levels using sulforhodamine B (SRB) staining in parallel cultures at the time of biomarker measurements, indicated as SRB endpoints. For proliferation assays for adherent cell types, individual cell types are cultured at sub-confluence and relative cell numbers quantified by SRB staining at time points optimized for each system (48 h: 3C and CASM3C systems; 72 h: BT and HDF3CGF systems; 96 h: SAg system). SRB was performed by staining cells with 0.1% SRB after fixation with 10% TCA and reading wells at 560 nm.Viability and proliferation of PBMC (T cells) was quantified by Alamar Blue reduction for the SAg and BT systems. For PBMC viability (referred to as PBMC Cytotoxicity within the assay endpoint names), cells were plated (75,000/well in a 96-well plate) and then chemical samples added for 1 h before addition of activators, SEB and TSST-1 (20 ng/mL final concentration each). Cells were incubated for 90 h. Then, Alamar Blue (20 uL/well) (Invitrogen, Cat DAL1100) was added for 6 h, and the plates were read with a fluorescence microplate reader at 546/580 nm (excitation/emission). For PBMC proliferation, cells were plated and activated as above but incubated for only 16 h prior to addition of Alamar Blue. Plates were read after 6 h.
Compound,outcome,AC50
CN(C)C(=O)Cl,inactive,–
CCN(CC)c1ccccc1,inactive,–
c1nc[nH]n1,inactive,–
O=C(O)C(F)(F)OC(F)(F)C(F)(F)OC(F)(F)C(=O)O,inactive,–
CCOP(=S)(S)OCC,inactive,–
c1cc2c3c(cccc3c1)CC2,inactive,–
CC(O)C(F)(F)C(F)(F)F (stereo not given),inactive,–
OCC(F)(F)OC(F)(F)C(F)(F)OC(F)(F)C(F)(F)OC(F)(F)F,inactive,30 µM (active)
O=C(O)C(F)(F)C(F)(F)C(=O)O,inactive,–
O=C(O)C=CC(F)(C(F)(F)F)C(F)(F)F,inactive,–
CC(Cc1ccc(OCC(=O)O)cc1)NCC(O)c1csc(C(F)(F)F)n1 (stereo not given),inactive,–
O=c1ssc(Cl)c1Cl,–,6.23 µM (active)
ClC(Cl)(Cl)c1ccccc1,inactive,–
CCOP(=S)(Oc1ccc([N+](=O)[O-])cc1)c1ccccc1 (stereo not given),inactive,–
c1ccc(OP(Oc2ccccc2)Oc2ccccc2)cc1,inactive,–
CC(C)(C)c1ccccc1OP(=O)(Oc1ccccc1)Oc1ccccc1,–,30.7 µM (active)
O=P(Oc1ccccc1)(Oc1ccccc1)Oc1ccccc1,–,29.3 µM (active)
CCC(C)(C)c1ccc(O)cc1,inactive,–
O=C(O)C1C(C(=O)O)C2(Cl)C(Cl)=C(Cl)C1(Cl)C2(Cl)Cl (stereo not given),inactive,–
CCOC(=O)c1ccccc1C(=O)OCC,inactive,–

Compound,outcome,AC50
Nc1ccc2ccccc2c1,inactive,–
CCOP(=S)(OCC)SCS(=O)(=O)CC,inactive,–
CCCN(CCC)c1c([N+](=O)[O-])cc(C(C)C)cc1[N+](=O)[O-],–,29.5 µM (active)
Nc1ccc([N+](=O)[O-])cc1Cl,inactive,–
ClC(Cl)=C(c1ccc(Cl)cc1)c1ccccc1Cl,–,30.3 µM (active)
CC(C)Nc1ccc(Nc2ccccc2)cc1,–,14.1 µM (active)
O=P1(N(CCCl)CCCl)NCCCO1 (stereo not given),inactive,–
CCCCOCCOP(=O)(OCCOCCCC)OCCOCCCC,inactive,–
CCOS(=O)(=O)OCC,inactive,–
ClC(Cl)c1ccccc1,inactive,–
CCCCC(CC)COC(=O)c1c(Br)c(Br)c(Br)c(Br)c1C(=O)OCC(CC)CCCC (stereo not given),inactive,–
CCCCC(CC)COP(=O)(Oc1ccccc1)Oc1ccccc1 (stereo not given),inactive,–
NC(=O)C(F)(F)C(F)(F)F,inactive,–
CSC(C)(C)C=NO,inactive,–
[N-]=[N+]=[N-],inactive,–
N#Cc1c(-c2ccc(Cl)cc2)[nH]c(C(F)(F)F)c1Br,–,4.34 µM (active)
Cc1ccc([N+](=O)[O-])cc1C,inactive,–
CC(Cl)(Cl)C(=O)O,inactive,–
OCC1CO1 (stereo not given),inactive,–
